Assay results as given in the supplement of paper PMC12350171.
Structures can show the parent of a compound that is named as a salt.

How the values were obtained:
Details in all cases: 20 µM
[1] = tested on: Haemophilus parainfluenzae; assay: growth AUC normalised to DMSO control (fraction of control); higher = less growth inhibition, active = hit call of the paper
In short: (§1)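 Hemin and NAD were added to the medium for Haemophilus parainfluenzae. All pathogens, after two anaerobic passages, were inoculated at a starting OD578 of 0.01 into pre-reduced mGAM plates with 20 μM compound and 1% DMSO under breathable seals, and OD578 was read hourly for 24 h in three biological replicates. AUC of each growth curve was obtained with the trapezoidal rule up to the exponential-to-stationary transition and normalised to DMSO controls from the same plate.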

[2] = tested on: Salmonella enterica typhimurium; assay: as above
In short: as §1

Shigella flexneri = assay: as above
In short: as §1

Vibrio cholerae = assay: as above
In short: as §1

[3] = tested on: Yersinia pseudotuberculosis; assay: as above
In short: as §1

P. vulgatus RND KO = assay: growth AUC normalised to DMSO control (median) (fraction of control); higher = less growth inhibition, active = hit call of the paper
In short: (§2)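 Strains were passaged twice overnight without oxygen, then grown in mGAM in 96-well plates with each approved-drug library compound at 20 μM and 1% DMSO, starting at OD578 0.01. OD578 was read hourly for 24 h inside an anaerobic incubator. Curves were truncated at entry into stationary phase, and the trapezoidal-rule area under the curve was normalised to same-plate vehicle wells. The value is the median across three biological replicates.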

P. vulgatus WT = assay: as above
In short: as §2

[4] = tested on: S. enterica typhimurium WT; assay: as above
In short: as §2

[5] = tested on: S. enterica typhimurium tolC KO; assay: as above
In short: as §2

Measured: growth AUC normalised to DMSO control
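Throughout, for growth AUC normalised to DMSO control (median): active when median AUC fell below 0.1.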

CC(=O)O[C@]1(C(C)=O)CC[C@H]2[C@@H]3C=C(Cl)C4=CC(=O)CC[C@]4(C)[C@H]3CC[C@@]21C [Chlormadinone acetate]
inactive: [1] 1.01

CCn1cc(C(=O)O)c(=O)c2cc(F)c(N3CCN(C)CC3)cc21 [Pefloxacin]
active: [1] 0.0557

Cc1cc(C(C)(C)C)cc(C)c1CC1=NCCN1 [Xylometazoline hydrochloride]
inactive: [1] 0.996

Cn1c(=O)c2c(ncn2CCO)n(C)c1=O [Etofylline]
inactive: [1] 1.02

CC(C)NNC(=O)c1ccncc1 [Iproniazide phosphate]
inactive: [1] 1.04

Cc1c(O)c(=O)n(-c2ccccc2)n1C [Antipyrine, 4-hydroxy]
inactive: [1] 0.974

OCC(O)CN1CCN(c2ccccc2)CC1 (stereo unspecified) [Dropropizine]
inactive: [1] 1.07

COC(=O)Nc1nc2cc(C(=O)c3ccc(F)cc3)ccc2[nH]1 [Flubendazol]
inactive: [1] 1.02

CN[C@@H]1[C@H](O[C@H]2[C@H](O[C@H]3[C@H](O)[C@@H](O)[C@H](N=C(N)N)[C@@H](O)[C@@H]3N=C(N)N)O[C@@H](C)[C@]2(O)C=O)O[C@@H](CO)[C@H](O)[C@H]1O [Streptomycin sulfate]
active: [1] 0.633

CC[C@H](C)[C@H]1O[C@]2(C=C[C@@H]1C)C[C@@H]1C[C@@H](C/C=C(\C)[C@@H](O[C@H]3C[C@H](OC)[C@@H](O[C@H]4C[C@H](OC)[C@@H](O)[C@H](C)O4)[C@H](C)O3)[C@@H](C)/C=C/C=C3\CO[C@@H]4[C@H](O)C(C)=C[C@@H](C(=O)O1)[C@]34O)O2.CO[C@H]1C[C@H](O[C@H]2[C@H](C)O[C@@H](O[C@@H]3/C(C)=C/C[C@@H]4C[C@@H](C[C@]5(C=C[C@H](C)[C@@H](C(C)C)O5)O4)OC(=O)[C@@H]4C=C(C)[C@@H](O)[C@H]5OC/C(=C\C=C\[C@@H]3C)[C@]54O)C[C@@H]2OC)O[C@@H](C)[C@@H]1O [Avermectin B1]
inactive: [2] 1.02 | Shigella flexneri 1.03 | Vibrio cholerae 1.02 | [3] 1.01

CN1[C@@H]2CC[C@H]1C[C@@H](OC(=O)C(CO)c1ccccc1)C2 (stereo partly specified) [Atropine sulfate monohydrate]
inactive: [1] 1.06 | [2] 1.01 | Shigella flexneri 1.06 | Vibrio cholerae 1.03 | [3] 1 | P. vulgatus RND KO 1.04 | P. vulgatus WT 1.07 | [4] 1.01 | [5] 0.987

COc1ccc(CCN2CCC(Nc3nc4ccccc4n3Cc3ccc(F)cc3)CC2)cc1 [Astemizole]
inactive: [1] 1.02 | [2] 1.05 | Shigella flexneri 0.997 | Vibrio cholerae 0.934 | [3] 1.02 | P. vulgatus RND KO 1.01 | P. vulgatus WT 0.986 | [4] 1 | [5] 0.962

CC(C)c1cccc(C(C)C)c1O [Propofol]
inactive: [1] 0.988 | [2] 1.01 | Shigella flexneri 1.01 | Vibrio cholerae 1.01 | [3] 0.985 | P. vulgatus RND KO 1.05 | P. vulgatus WT 1.05 | [4] 1.01 | [5] 0.993

CC(C)N(CCC(C(N)=O)(c1ccccc1)c1ccccn1)C(C)C (stereo unspecified) [Disopyramide]
inactive: [1] 0.997 | [2] 0.993 | Shigella flexneri 0.988 | Vibrio cholerae 0.983 | [3] 0.996 | P. vulgatus RND KO 1 | P. vulgatus WT 0.998 | [4] 1 | [5] 0.983

CN(C)C(=O)Oc1cc(OC(=O)N(C)C)cc(C(O)CNC(C)(C)C)c1 (stereo unspecified) [Bambuterol hydrochloride]
inactive: [1] 0.992 | [2] 1 | Shigella flexneri 0.997 | Vibrio cholerae 1 | [3] 1.02 | P. vulgatus RND KO 1.05 | P. vulgatus WT 1.02 | [4] 1.01 | [5] 1.01

CO[C@]12C[C@@H](COC(=O)c3cncc(Br)c3)CN(C)[C@@H]1Cc1cn(C)c3cccc2c13 [Nicergoline]
inactive: [1] 1.03 | [2] 1.01 | Shigella flexneri 1 | Vibrio cholerae 0.996 | [3] 1 | P. vulgatus RND KO 0.933 | P. vulgatus WT 0.948 | [4] 1 | [5] 0.942

C[N+]1(C)CCOC(O)(c2ccc(-c3ccc(C4(O)C[N+](C)(C)CCO4)cc3)cc2)C1 (stereo unspecified) [Hemicholinium bromide]
inactive: [1] 0.977 | [2] 1 | Shigella flexneri 1.03 | Vibrio cholerae 1.06 | [3] 1.03 | P. vulgatus RND KO 1 | P. vulgatus WT 1.02 | [4] 1.01 | [5] 1

CN1C(=O)CCS(=O)(=O)C1c1ccc(Cl)cc1 (stereo unspecified) [Chlormezanone]
inactive: [1] 1.02 | [2] 1 | Shigella flexneri 0.992 | Vibrio cholerae 1.01 | [3] 0.995 | P. vulgatus RND KO 1.03 | P. vulgatus WT 1.02 | [4] 1 | [5] 1

COc1ccc(C(=O)N2CCCC2=O)cc1 [Aniracetam]
inactive: [1] 0.993 | [2] 1 | Shigella flexneri 0.998 | Vibrio cholerae 1.01 | [3] 0.972 | P. vulgatus RND KO 0.996 | P. vulgatus WT 1.01 | [4] 0.995 | [5] 0.997

N[C@@H]1C[C@H]1c1ccccc1 [Tranylcypromine hydrochloride]
inactive: [1] 1.04 | [2] 0.999 | Shigella flexneri 1 | Vibrio cholerae 1.01 | [3] 0.959 | P. vulgatus RND KO 1.01 | P. vulgatus WT 1.05 | [4] 1.01 | [5] 1

CN1[C@@H]2CC[C@H]1C[C@@H](OC1c3ccccc3CCc3ccccc31)C2 [Deptropine citrate]
inactive: [1] 0.95 | [2] 0.993 | Shigella flexneri 0.971 | Vibrio cholerae 0.926 | [3] 0.965 | P. vulgatus RND KO 0.941 | P. vulgatus WT 0.945 | [4] 0.994 | [5] 0.942

CCC1(c2ccc(N)cc2)CCC(=O)NC1=O (stereo unspecified) [Glutethimide, para-amino]
inactive: [1] 1.04 | [2] 1.01 | Shigella flexneri 1 | Vibrio cholerae 1.04 | [3] 0.988 | P. vulgatus RND KO 1.02 | P. vulgatus WT 1.04 | [4] 1.02 | [5] 0.993

CN1C[C@H](CNC(=O)OCc2ccccc2)C[C@@H]2c3cccc4c3c(cn4C)C[C@H]21 [Metergoline]
inactive: [1] 0.925 | [2] 0.979 | Shigella flexneri 0.973 | Vibrio cholerae 0.893 | [3] 0.993 | P. vulgatus RND KO 0.886 | P. vulgatus WT 0.885 | [4] 0.992 | [5] 0.895

COc1ccc(C(CN(C)C)C2(O)CCCCC2)cc1 (stereo unspecified) [Venlafaxine]
inactive: [1] 1.33 | [2] 0.98 | Shigella flexneri 0.957 | Vibrio cholerae 0.984 | [3] 1.08 | P. vulgatus RND KO 0.997 | P. vulgatus WT 0.999 | [4] 0.997 | [5] 1

CC(NC(C)(C)C)C(=O)c1cccc(Cl)c1 (stereo unspecified) [Bupropion hydrochloride]
inactive: [1] 1.01 | [2] 1 | Shigella flexneri 1.05 | Vibrio cholerae 1.05 | [3] 1.01 | P. vulgatus RND KO 1.03 | P. vulgatus WT 1.03 | [4] 0.996 | [5] 1

CC(C)c1c(CN(C)C(C)Cc2ccccc2)n(C)n(-c2ccccc2)c1=O (stereo unspecified) [Famprofazone]
inactive: [1] 0.971 | [2] 0.997 | Shigella flexneri 1.03 | Vibrio cholerae 0.965 | [3] 1 | P. vulgatus RND KO 0.992 | P. vulgatus WT 1 | [4] 1.01 | [5] 0.871

CC[N+]1(C)CCCC(OC(=O)C(O)(c2ccccc2)c2ccccc2)C1 (stereo unspecified) [Pipenzolate bromide]
inactive: [1] 0.996 | [2] 0.993 | Shigella flexneri 0.977 | Vibrio cholerae 0.998 | [3] 1.01 | P. vulgatus RND KO 1 | P. vulgatus WT 1.02 | [4] 1 | [5] 0.999

O=C1CC[C@@]2(O)[C@H]3Cc4ccc(O)c5c4[C@@]2(CCN3CC2CC2)[C@H]1O5 [Naltrexone hydrochloride dihydrate]
inactive: [1] 0.995 | [2] 1 | Shigella flexneri 0.992 | Vibrio cholerae 1 | [3] 1.01 | P. vulgatus RND KO 0.994 | P. vulgatus WT 1.02 | [4] 0.993 | [5] 0.998

CCC(=O)O[C@@](Cc1ccccc1)(c1ccccc1)[C@@H](C)CN(C)C [Levopropoxyphene napsylate]
inactive: [1] 1 | [2] 0.999 | Shigella flexneri 1.04 | Vibrio cholerae 1 | [3] 1.02 | P. vulgatus RND KO 1.03 | P. vulgatus WT 1.05 | [4] 1 | [5] 0.995

CC(C)(C)NCC(O)c1ccccc1Cl (stereo unspecified) [Tulobuterol hydrochloride]
inactive: [1] 1 | [2] 1 | Shigella flexneri 1.01 | Vibrio cholerae 1.03 | [3] 0.893 | P. vulgatus RND KO 0.991 | P. vulgatus WT 1.01 | [4] 0.99 | [5] 1.01

CNC(=O)Oc1ccc2c(c1)[C@]1(C)CCN(C)[C@@H]1N2C [Eserine hemisulfate salt]
inactive: [1] 0.975 | [2] 1.01 | Shigella flexneri 1.02 | Vibrio cholerae 1.06 | [3] 0.97 | P. vulgatus RND KO 1.07 | P. vulgatus WT 1.06 | [4] 0.999 | [5] 0.993

CC(=O)NC1CCSC1=O (stereo unspecified) [Citiolone]
inactive: [1] 1.03 | [2] 1.01 | Shigella flexneri 1 | Vibrio cholerae 1.03 | [3] 0.985 | P. vulgatus RND KO 1.03 | P. vulgatus WT 1.04 | [4] 1 | [5] 1.01
